Test [1] can be described thus: Caspase-3/7 induction in CHO-K1 cells by small molecules, qHTS cell viability counter screen (AID 1346979). Further: nearly all actives have a fitted effect of over 35% in size. Further: potency means the concentration at half of the fitted maximal effect. In a few lines:
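Multiplexed with Caspase-Glo 3/7 in CHO-K1 cells, this counter screen added CellTiter-Fluor after 16hr of compound exposure and recorded fluorescence 1hr later.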

In test [2] the target is Nuclear receptor subfamily 1 group I member 2 (Homo sapiens) (UniProt O75469). In words: Human pregnane X receptor (PXR) small molecule agonists, qHTS assay (AID 1346982). Further: nearly all actives have a fitted effect of over 35% in size. Further: potency means the concentration at half of the fitted maximal effect. In a few lines: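 Reporter HepG2 cells expressing PXR-Luc are cultured in charcoal-stripped FBS (5%), treated with compounds for 24 hr at 37 C, and assayed by ONE-Glo luminescence after 30 min at room temperature.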

In test [3] the target is Acetylcholinesterase (Homo sapiens) (UniProt P22303). As to the kind of experiment: Acetylcholinesterase (AChE) small molecule antagonists: colormetric cell-based qHTS assay (AID 1347395; calls by dose curve; further: nearly all actives have a fitted effect of over 30% in size). In a few lines:
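In this cell-based qHTS, attached SH-SY5Y cells were treated with test chemicals for 30 min, after which acetylthiocholine hydrolysis was followed by DTNB colour development over 90 min at 37 C.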

For test [4] the target is unchanged. As to the kind of experiment: Acetylcholinesterase (AChE) small molecule antagonists: enzyme-based qHTS assay (AID 1347397; calls by dose curve; further: nearly all actives have a fitted effect of over 55% in size). The settings on record: Potency: AChE enzyme activity inhibition. In a few lines: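 Tox21 library chemicals are tested in qHTS format against recombinant human AChE. The enzyme, dispensed at 50 mU/mL, sits with compound for 30 min at room temperature. A DTNB–acetylthiocholine cocktail follows, and colour is read after 10 min.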

Test [5] shares this target. As to the kind of experiment: Acetylcholinesterase (AChE) small molecule antagonists: fluorescence cell-based qHTS assay (AID 1347398; calls by dose curve; further: nearly all actives have a fitted effect of over 50% in size). The settings on record: Potency: AChE activity. In a few lines:
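Cellular AChE inhibition: SH-SY5Y cells treated with test chemical for 30 min at 37 C, then acetylthiocholine hydrolysis followed over 40 min at room temperature via thiocholine-reactive Thiolite Green fluorescence (490/520 nm).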

For test [6] the target is unchanged. As to the kind of experiment: Acetylcholinesterase (AChE) small molecule antagonists: enzyme-based qHTS assay with human liver microsomes (AID 1347399; calls by dose curve; further: nearly all actives have a fitted effect of over 60% in size). As to conditions: Potency: qHTS inhibition. In a few lines: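 Recombinant human AChE (50 mU/mL in the enzyme mix) and human liver microsomes (0.25 mg/mL final) were preincubated with compound and NADPH (0.25 mg/mL final) for 30 min at 37 C. Acetylthiocholine/DTNB was then added; thiocholine was read colorimetrically after 10 min at room temperature.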

Test [7] deals with Cytochrome P450 2D6 (Homo sapiens) (UniProt P10635). In words: Cytochrome P450 Family 2 Subfamily D Member 6 (CYP2D6) small molecule antagonists: luciferase reporter qHTS assay (AID 1671196). Further: nearly all actives have a fitted effect of over 50% in size. Further: potency means the concentration at half of the fitted maximal effect. In a few lines: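 Test chemicals meet CYP2D6 plus proluciferin substrate (10 min, RT); NADPH regenerating solution then drives turnover for 1 h. Detection reagent halts the reaction; luminescence measured after 20 min.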

Test [8] addresses Cytochrome P450 2C19 (Homo sapiens) (UniProt P33261). In words: Cytochrome P450 Family 2 Subfamily C Member 19 (CYP2C19) small molecule antagonists: luciferase reporter qHTS assay (AID 1671197). Further: nearly all actives have a fitted effect of over 65% in size. Further: potency means the concentration at half of the fitted maximal effect. In a few lines: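 Quantitative high-throughput screen of the Tox21 library using CYP2C19 with proluciferin substrate. Reaction: NADPH regeneration, 37C, 1 h, after 10 min compound preincubation at room temperature. Readout: luminescence.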

The target in test [9] is Cytochrome P450 2C9 (Homo sapiens) (UniProt P11712). In words: Cytochrome P450 Family 2 Subfamily C Member 9 (CYP2C9) small molecule antagonists: luciferase reporter qHTS assay (AID 1671198). Further: nearly all actives have a fitted effect of over 50% in size. Further: potency means the concentration at half of the fitted maximal effect. In a few lines:
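CYP2C9 activity was measured with a P450-Glo proluciferin substrate. Enzyme–substrate mix was held with compound for 10 min at room temperature, then NADPH regeneration solution was added for 1 h at 37C. Luciferin product was read as luminescence.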

The target of test [10] is Cytochrome P450 1A2 (Homo sapiens) (UniProt P05177). In words: Cytochrome P450 Family 1 Subfamily A Member 2 (CYP1A2) small molecule antagonists: luciferase reporter qHTS assay (AID 1671199). Further: series mostly up to about 120 µM; nearly all actives have a fitted effect of over 50% in size. In a few lines:
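Steps: enzyme-substrate mix dispensed; test compounds and furafylline control pinned in; 10 min room temperature; NADPH regeneration solution added, 1 h; reaction stopped with luciferin detection reagent; luminescence read after 20 min.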

Test [11] concerns the target Voltage-gated inwardly rectifying potassium channel KCNH2 (Homo sapiens) (UniProt Q12809). As to the kind of experiment: Human Ether-a-go-go-Related Gene (hERG) channel small molecule antagonists: fluorescence cell-based qHTS assay (AID 1671200). Further: nearly all actives have a fitted effect of over 50% in size. Further: potency means the concentration at half of the fitted maximal effect. In a few lines: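 Cell line hERG-U2OS; dye FluxOR II, 1 h RT dark; Tl+ stimulus; ex 480/em 540 nm, read each second for 2 min.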

Test [12] can be described thus: Caspase-3/7 induction in HepG2 cells by small molecules, qHTS assay (AID 1346978). Further: nearly all actives have a fitted effect of over 15% in size. Further: potency means the concentration at half of the fitted maximal effect. In a few lines:
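Wild-type HepG2 cells (2,000/well) were settled 5 h at 37 C, 5% CO2, then exposed to compounds in DMSO for 17 h. Caspase-3/7 activity was read by luminescence 30 min after adding Caspase-Glo 3/7 reagent at room temperature.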

A short description of test [13]: Caspase-3/7 induction in CHO-K1 cells by small molecules, qHTS assay (AID 1346980). Further: nearly all actives have a fitted effect of over 15% in size. In a few lines: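 Wild-type cells were seeded at 1,500 per well and settled 5 hr at 37 C, 5% CO2, then exposed to DMSO-dissolved compounds for 17 hr. Caspase-Glo 3/7 reagent was added, and luminescence was read after 30min at room temperature.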
Test [14] in a line: Caspase-3/7 induction in HepG2 cells by small molecules, qHTS cell viability counter screen (AID 1346981). Further: nearly all actives have a fitted effect of over 30% in size. Further: potency means the concentration at half of the fitted maximal effect. In a few lines:
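In this quantitative HTS counter screen, compounds delivered in DMSO were left on unmodified HepG2 cells for 16 hr at 37 C. Viability was then determined fluorometrically with CellTiter-Fluor, in parallel with caspase-3/7 induction in the same wells.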

In test [15] the target is Nuclear receptor subfamily 1 group I member 2 (Homo sapiens) (UniProt O75469). In words: CYP3A4 induction through human pregnane X receptor (PXR) by small molecules, qHTS assay (AID 1346984). Further: nearly all actives have a fitted effect of over 40% in size. In a few lines: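 Induction measured in HepG2-based DPX-2 cells co-expressing human PXR and a CYP3A4 promoter-driven luciferase. After a 24-hour compound exposure, cells received CYP3A4 luciferin substrate at 3uM final for 3 hours, and light output was then recorded.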

Test [16] has the same target. In words: Human pregnane X receptor (PXR) activation by small molecules, qHTS assay (AID 1346985). Further: potency means the concentration at half of the fitted maximal effect; nearly all actives have a fitted effect of over 40% in size. In a few lines: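 DPX-2 cells (HepG2 co-transfected with a PXR response element and a CYP3A4-promoter luciferase construct) were seeded at 2,000 per well, rested 5 hr at 37C, then exposed to DMSO-dissolved compounds for 24 hr. Activation was read as luciferase luminescence.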

For test [17], the target named is Cytochrome P450 3A4 (Homo sapiens) (UniProt P08684). In words: Cytochrome P450 Family 3 Subfamily A Member 4 (CYP3A4) small molecule antagonists: luciferase reporter qHTS assay (AID 1671201). In a few lines: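 Room-temperature assay throughout: 10 min compound–enzyme/substrate preincubation, 1 h reaction after NADPH regeneration solution, 20 min detection. Luciferin formed from proluciferin substrate is quantified by luminescence.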

Where “and” joins values, the source holds several entries; their conditions need not be identical. Equal values may be shown once. Inconclusive results are not listed. More than one record can exist for a structure, and the calls need not agree. Calls of active or inactive are those of the source. Unless noted, the call rests on the fitted dose curve; in most records, active means well fitted curve in the direction sought with a large enough effect in the repeat runs; inconclusive means weak or mixed curves; inactive means no such curve, though single readings can be large; an effect the other way counts as inactive or inconclusive.

Chain of Cytochrome P450 2C9 (Homo sapiens) (P11712 whole entry, looked up): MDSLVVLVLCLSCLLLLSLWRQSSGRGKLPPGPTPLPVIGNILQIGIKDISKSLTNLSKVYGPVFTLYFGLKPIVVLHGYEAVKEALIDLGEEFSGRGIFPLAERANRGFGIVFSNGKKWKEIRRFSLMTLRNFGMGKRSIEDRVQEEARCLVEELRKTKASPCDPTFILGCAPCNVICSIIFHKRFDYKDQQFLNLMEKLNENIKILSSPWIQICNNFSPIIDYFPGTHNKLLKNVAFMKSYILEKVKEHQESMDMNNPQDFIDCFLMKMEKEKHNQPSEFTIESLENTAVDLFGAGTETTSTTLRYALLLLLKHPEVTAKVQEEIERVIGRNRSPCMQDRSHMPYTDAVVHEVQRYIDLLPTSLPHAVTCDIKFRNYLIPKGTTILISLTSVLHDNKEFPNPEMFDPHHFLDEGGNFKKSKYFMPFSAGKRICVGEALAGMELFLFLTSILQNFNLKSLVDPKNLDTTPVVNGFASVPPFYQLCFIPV
Chain of Voltage-gated inwardly rectifying potassium channel KCNH2 (Homo sapiens) (Q12809 whole entry, looked up): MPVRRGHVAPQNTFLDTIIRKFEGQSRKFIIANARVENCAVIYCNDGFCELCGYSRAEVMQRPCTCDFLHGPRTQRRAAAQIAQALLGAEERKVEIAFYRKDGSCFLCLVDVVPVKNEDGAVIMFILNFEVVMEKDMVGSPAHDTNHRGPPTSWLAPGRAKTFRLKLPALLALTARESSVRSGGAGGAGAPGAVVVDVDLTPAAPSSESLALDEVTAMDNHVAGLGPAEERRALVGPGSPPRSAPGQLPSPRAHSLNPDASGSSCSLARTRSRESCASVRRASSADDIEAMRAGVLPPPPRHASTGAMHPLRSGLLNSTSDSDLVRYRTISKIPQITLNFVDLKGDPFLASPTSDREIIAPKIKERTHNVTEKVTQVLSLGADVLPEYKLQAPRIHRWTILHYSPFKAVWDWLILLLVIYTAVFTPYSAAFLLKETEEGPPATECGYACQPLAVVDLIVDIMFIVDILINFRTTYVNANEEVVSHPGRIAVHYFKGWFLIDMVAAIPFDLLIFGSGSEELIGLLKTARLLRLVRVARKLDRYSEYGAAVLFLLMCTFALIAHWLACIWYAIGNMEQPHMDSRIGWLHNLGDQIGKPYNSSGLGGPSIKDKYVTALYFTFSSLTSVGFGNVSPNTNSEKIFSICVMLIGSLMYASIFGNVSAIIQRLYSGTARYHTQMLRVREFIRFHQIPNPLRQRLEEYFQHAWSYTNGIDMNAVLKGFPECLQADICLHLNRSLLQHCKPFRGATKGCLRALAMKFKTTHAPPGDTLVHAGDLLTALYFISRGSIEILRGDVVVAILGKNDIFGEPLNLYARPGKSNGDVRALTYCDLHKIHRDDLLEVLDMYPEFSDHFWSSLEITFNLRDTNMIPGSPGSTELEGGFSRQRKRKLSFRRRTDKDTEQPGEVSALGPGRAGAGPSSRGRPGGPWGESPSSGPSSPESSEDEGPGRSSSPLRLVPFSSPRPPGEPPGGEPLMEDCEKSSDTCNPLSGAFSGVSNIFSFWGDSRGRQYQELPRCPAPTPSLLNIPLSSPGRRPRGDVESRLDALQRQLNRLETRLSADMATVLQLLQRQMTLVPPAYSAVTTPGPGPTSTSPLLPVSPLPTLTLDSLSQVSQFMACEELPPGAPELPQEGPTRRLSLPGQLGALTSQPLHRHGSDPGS
Chain of Nuclear receptor subfamily 1 group I member 2 (Homo sapiens) (O75469 whole entry, looked up): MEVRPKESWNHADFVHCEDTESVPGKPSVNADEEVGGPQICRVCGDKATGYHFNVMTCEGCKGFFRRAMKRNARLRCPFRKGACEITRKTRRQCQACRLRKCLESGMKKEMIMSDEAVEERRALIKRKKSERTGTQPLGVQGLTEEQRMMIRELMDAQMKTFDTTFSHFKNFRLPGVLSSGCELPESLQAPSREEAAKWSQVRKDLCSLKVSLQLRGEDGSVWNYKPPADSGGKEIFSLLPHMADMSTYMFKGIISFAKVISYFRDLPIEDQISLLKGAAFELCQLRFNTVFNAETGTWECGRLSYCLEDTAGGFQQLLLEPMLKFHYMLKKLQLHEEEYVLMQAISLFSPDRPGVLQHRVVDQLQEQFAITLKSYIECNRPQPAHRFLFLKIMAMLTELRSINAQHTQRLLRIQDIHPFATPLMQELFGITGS
Chain of Cytochrome P450 2C19 (Homo sapiens) (P33261 whole entry, looked up): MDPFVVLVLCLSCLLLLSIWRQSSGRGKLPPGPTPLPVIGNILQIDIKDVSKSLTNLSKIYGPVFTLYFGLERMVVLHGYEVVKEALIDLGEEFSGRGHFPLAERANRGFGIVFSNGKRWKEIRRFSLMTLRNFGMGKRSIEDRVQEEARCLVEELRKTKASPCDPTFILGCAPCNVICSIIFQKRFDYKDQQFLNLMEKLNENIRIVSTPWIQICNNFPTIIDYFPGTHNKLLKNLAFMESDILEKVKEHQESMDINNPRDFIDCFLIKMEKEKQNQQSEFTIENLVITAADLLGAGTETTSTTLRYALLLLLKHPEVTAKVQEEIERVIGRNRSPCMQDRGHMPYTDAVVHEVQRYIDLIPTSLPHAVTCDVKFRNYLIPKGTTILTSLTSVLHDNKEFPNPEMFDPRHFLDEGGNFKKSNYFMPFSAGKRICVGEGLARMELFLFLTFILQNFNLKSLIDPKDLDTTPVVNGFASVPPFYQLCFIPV
Chain of Cytochrome P450 1A2 (Homo sapiens) (P05177 whole entry, looked up): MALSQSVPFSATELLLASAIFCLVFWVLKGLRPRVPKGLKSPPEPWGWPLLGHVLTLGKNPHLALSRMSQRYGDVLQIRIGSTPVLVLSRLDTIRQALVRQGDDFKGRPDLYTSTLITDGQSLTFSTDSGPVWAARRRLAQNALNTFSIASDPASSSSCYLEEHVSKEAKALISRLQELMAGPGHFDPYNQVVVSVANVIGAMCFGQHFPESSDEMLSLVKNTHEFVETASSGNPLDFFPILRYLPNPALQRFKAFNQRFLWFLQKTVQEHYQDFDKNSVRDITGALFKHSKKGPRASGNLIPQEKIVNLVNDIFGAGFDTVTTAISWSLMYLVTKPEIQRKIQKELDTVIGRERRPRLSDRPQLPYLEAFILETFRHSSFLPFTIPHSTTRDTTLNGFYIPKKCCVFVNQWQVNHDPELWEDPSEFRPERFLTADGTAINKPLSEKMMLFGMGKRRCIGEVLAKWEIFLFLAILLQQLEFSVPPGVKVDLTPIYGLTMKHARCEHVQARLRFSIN
Chain of Acetylcholinesterase (Homo sapiens) (P22303 whole entry, looked up): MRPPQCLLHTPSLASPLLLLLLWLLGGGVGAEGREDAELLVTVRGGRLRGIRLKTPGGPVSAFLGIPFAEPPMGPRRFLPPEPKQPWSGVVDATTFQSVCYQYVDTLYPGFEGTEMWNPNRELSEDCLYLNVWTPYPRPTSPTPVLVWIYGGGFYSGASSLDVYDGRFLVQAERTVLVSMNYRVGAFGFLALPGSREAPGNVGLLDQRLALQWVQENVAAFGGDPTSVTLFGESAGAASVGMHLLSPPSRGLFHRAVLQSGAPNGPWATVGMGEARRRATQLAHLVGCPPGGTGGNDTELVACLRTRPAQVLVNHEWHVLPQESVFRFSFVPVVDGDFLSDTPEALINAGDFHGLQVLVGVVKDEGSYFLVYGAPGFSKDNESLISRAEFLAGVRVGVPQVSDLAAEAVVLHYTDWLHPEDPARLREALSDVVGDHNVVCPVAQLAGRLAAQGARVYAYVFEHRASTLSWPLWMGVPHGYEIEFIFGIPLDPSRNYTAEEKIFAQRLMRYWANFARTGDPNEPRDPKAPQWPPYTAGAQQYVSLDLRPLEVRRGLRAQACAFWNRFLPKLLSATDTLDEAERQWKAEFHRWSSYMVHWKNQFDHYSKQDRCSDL
Chain of Cytochrome P450 2D6 (Homo sapiens) (P10635 whole entry, looked up): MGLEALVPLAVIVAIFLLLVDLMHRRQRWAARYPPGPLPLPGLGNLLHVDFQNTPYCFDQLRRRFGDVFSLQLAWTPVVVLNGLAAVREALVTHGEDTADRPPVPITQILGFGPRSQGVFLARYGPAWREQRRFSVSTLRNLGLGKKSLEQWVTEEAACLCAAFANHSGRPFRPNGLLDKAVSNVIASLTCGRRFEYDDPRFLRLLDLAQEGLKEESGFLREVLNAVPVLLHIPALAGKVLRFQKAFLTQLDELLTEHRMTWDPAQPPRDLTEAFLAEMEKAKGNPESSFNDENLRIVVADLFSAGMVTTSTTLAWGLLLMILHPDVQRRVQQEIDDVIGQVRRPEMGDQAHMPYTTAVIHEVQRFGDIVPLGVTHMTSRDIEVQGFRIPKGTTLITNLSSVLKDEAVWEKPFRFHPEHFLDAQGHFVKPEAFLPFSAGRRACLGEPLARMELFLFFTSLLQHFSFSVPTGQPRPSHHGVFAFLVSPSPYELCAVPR
Chain of Cytochrome P450 3A4 (Homo sapiens) (P08684 whole entry, looked up): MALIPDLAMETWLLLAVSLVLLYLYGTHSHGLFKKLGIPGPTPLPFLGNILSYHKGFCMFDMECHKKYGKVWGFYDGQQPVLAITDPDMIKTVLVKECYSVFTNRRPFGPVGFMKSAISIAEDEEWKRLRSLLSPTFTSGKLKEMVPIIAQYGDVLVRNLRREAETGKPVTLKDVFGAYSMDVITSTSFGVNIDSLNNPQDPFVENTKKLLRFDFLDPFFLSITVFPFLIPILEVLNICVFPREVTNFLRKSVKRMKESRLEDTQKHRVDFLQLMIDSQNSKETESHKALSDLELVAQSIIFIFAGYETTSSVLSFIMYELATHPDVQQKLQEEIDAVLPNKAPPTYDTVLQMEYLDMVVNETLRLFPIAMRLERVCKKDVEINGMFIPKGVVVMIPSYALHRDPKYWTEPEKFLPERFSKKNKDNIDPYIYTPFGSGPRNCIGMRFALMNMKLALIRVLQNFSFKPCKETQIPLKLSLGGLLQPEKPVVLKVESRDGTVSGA

Regarding `O=S1OCC2C(CO1)C1(Cl)C(Cl)=C(Cl)C2(Cl)C1(Cl)Cl` (stereo not given), the Potency in test [1] was 61.2 µM (active) and 68.5 µM (active); in test [2], 24.4 µM (active) and inactive; in [7], 4 µM (active); in [8] it was 3.18 µM (active) and 3.56 µM (active); in test [9] it was 35.6 µM (active) and 31.7 µM (active); in test [11], 21.9 µM (active) and 27.5 µM (active). In addition, the Potency result in [3], in test [4], in [5], in [6] and in [10] was “inactive” in each case.
As for `ClC1=C(Cl)[C@]2(Cl)[C@@H]3[C@H]4C[C@H]([C@@H]5O[C@H]45)[C@@H]3[C@@]1(Cl)C2(Cl)Cl`, the Potency result in [12], in test [13], in [14], in test [15], in [3] and in test [4] was “inactive” throughout. In addition, the Potency entry in test [5], in [6] and in test [7] was “inactive” each time. Besides, the figures for the Potency in [2], in test [16] and in [8] were 5.44 µM (active), 25.1 µM (active) and 63.3 µM (active), respectively.
In the case of `O=C1C2(Cl)C3(Cl)C4(Cl)C(Cl)(Cl)C5(Cl)C3(Cl)C1(Cl)C5(Cl)C24Cl` (stereo not given), the Potency is 30.1 µM (active) and 65.7 µM (active) in test [12]; 37.9 µM (active) and 46.5 µM (active) in test [1]; 60.1 µM (active) in test [14]; 10.7 µM (active) and 10.4 µM (active) in [2]; 622 nM (active) and 961 nM (active) in test [8]; 5.55 µM (active) and 6.06 µM (active) in test [9]. Moreover, the Potency is 12.1 µM (active) and 14.8 µM (active) in [11]; 2.78 µM (active) and 3.41 µM (active) in test [17]. Besides, the Potency entry in [4], in test [5], in [6], in test [7] and in test [10] was “inactive” throughout.
For `CCc1cccc(C)c1N(C(=O)CCl)[C@@H](C)COC`, the Potency entry in test [12], in test [13], in test [14], in [3], in test [4] and in test [5] was “inactive” in each case. The Potency result in [6], in test [7] and in test [11] was “inactive” throughout. Besides, the Potency in test [2] was 7.7 µM (active); in [8] it was 5.64 µM (active); in test [9], 17.8 µM (active).
`O=[N+]([O-])[O-].[Tl+]`: the Potency entry in test [12], in test [13] and in [11] was “inactive” in each case. Moreover, the Potency in test [1] is 61.6 µM (active).
Regarding `Nc1nc(N)nc(Cl)n1`, the Potency entry in test [12], in test [1], in [14], in [2], in test [3] and in test [4] was “inactive” in each case. In addition, the Potency entry in [5], in test [6], in [7], in test [8], in test [9] and in [10] was “inactive” throughout. In addition, in test [11], the Potency entry was “inactive”.
As to `CCN(CC)Cc1nccn1-c1ccc([N+](=O)[O-])cc1C(=O)c1ccccc1Cl`, the Potency result in test [12], in test [1], in [3], in test [4], in test [5] and in test [6] was “inactive” throughout. Besides, the Potency result in [9] is “inactive”. In addition, the values for the Potency in test [2], in test [7] and in [11] were 10.6 µM (active), 3.09 µM (active) and 5.35 µM (active), respectively.

The values above are taken from PubChem BioAssay (Tox21).
